# Bioassay records: PubChem BioAssay, National Center for Advancing Translational Sciences (NCATS)
# VACV mCherry inh: inhibitors of vaccinia virus infection (mCherry reporter signal); Vaccinia virus mCherry reporter infection, fluorescence; Potency, µM (series often up to 36.5 µM), for inactives: at the highest dose activity change, negative = inhibition, usual class: inhibitors; actives 0.63% (n = 310,000); calls by dose curve; tested in A549 cells; note: potency is the fitted concentration of half-maximal effect; nearly all actives have a fitted effect of over 35% in size
# FMDV antiviral: foot and mouth disease virus antiviral activity; FMDV antiviral cell-based qHTS; Potency, µM (doses to about 57.9 µM), inactives show at the highest dose activity change, negative = inhibition, hits mostly inhibitors; actives 1.2% (n = 410,000); calls by dose curve; tested in HEK293T cells; note: read-out not given here; potency is the fitted concentration of half-maximal effect; nearly all actives have a fitted effect of over 45% in size
# LASV entry inh: inhibitors of Lassa virus binding or cell entry; Lassa virus pseudotype entry inhibition, cell reporter; Potency, µM (doses to about 37.9 µM), inactives show at the top dose activity change, negative = inhibition, usual class: inhibitors; AID 540256; actives 1.2% (n = 300,000); calls by dose curve; tested in HEK293 cells; note: potency is the fitted concentration of half-maximal effect; nearly all actives have a fitted effect of over 50% in size
# HCMV antiviral: inhibitors of human cytomegalovirus. HFF cells, HCMV-luciferase reporter, 72 h; hits give low values. activity change, negative = inhibition, % at 57.5 µM. actives 4.5% (n = 410,000); in the data active = activity change below about -60%; inconclusive = no clear call, values can overlap the other calls; inactive = above about -39%
#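 Steps: HFFs plated, 16 h 37C; compounds added; HCMV-luciferase added to MOI 1 PFU/cell; 72 h 37C; OneGlo reagent, 5 min room temperature; luminescence read, normalized to controls.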
# Vaccinia Venus: inhibitors of vaccinia virus (Venus reporter). Vaccinia virus Venus reporter expression, fluorescence. Potency, µM (series often up to 36.5 µM), without a hit: top-dose activity change, negative = inhibition, most hits filed as inhibitors. actives 0.46% (n = 330,000); calls by dose curve; tested in A549 cells; note: potency is the fitted concentration of half-maximal effect; nearly all actives have a fitted effect of over 30% in size
# Marburg entry inh: blocks Marburg virus binding to or entry into cells; Marburg virus pseudotyped entry inhibition, cell reporter; Potency, µM (titrated, usually from 37.8 µM), inactives show top-dose activity change, negative = inhibition, most hits filed as inhibitors; actives 1.8% (n = 300,000); AID 540276; calls by dose curve; tested in HEK293 cells; note: potency is the fitted concentration of half-maximal effect
# Active calls of the source: *; i = inactive; ? = inconclusive; . = no result shown; + = active, no number; [ ] = remark or other dose. This is a sample that favours compounds with a hit; in the whole collection about 6.5% have one here. % is set by controls: 0 for no effect and ±100 for the full control effect.
SMILES,VACV mCherry inh,FMDV antiviral,LASV entry inh,HCMV antiviral,Vaccinia Venus,Marburg entry inh
CCOC(=O)C1CCN(C(c2cccs2)c2sc3nc(C)nn3c2O)CC1 (configuration not stated),i,-12%,.,-62*,1%,.
COc1ccc(Cc2nc3ccc(C(=O)N4CCN(C)C(C)C4)cc3o2)cc1OC (configuration not stated),?,?,?,-64*,-19%,?
Cn1c(C(=O)NCCc2ccccc2)cc2cc(S(=O)(=O)N3CCCCC3)ccc21,-26%,?,?,-22,-26%,.
COC(=O)CC1=C(C(=O)OC)[C@H](c2cccc(OCC(N)=O)c2)C(C#N)=C(N)O1,.,.,.,.,.,-30%
COc1ccc(Cn2c(=O)[nH]c3cc(C(=O)N4CCN(c5cccc(OC)c5)CC4)ccc3c2=O)cc1,-17%,?,5%[46.1 µM],-9,-7%,-19%[46.1 µM]
COc1ccc2ncn(-c3ccccc3)c2c1,.,10%,-6%,?,.,-19%
O=S(=O)(Nc1cccnc1Cl)c1ccc2c(c1)OCCO2,-4%,6%,?,0,-6%,3%
O=C(CN1C(=O)COc2ccccc21)NCCN1CCOCC1,18%,5%,16%,-75*,2%,-2%[46.1 µM]
Cc1cc(C)c(N(C(=O)Cn2nnc3ccccc32)C(C(=O)NC(C)(C)C)c2ccsc2)c(C)c1 (configuration not stated),?,.,-10%,-34,-20%,-16%
Clc1ccc(CN2CCC(c3nc4ccc(Cl)cc4[nH]3)CC2)cc1,-26%,?,?,-65*,?,11µM*
O=C(Nc1cccc(-c2cnc3ccccc3n2)c1)c1ccccc1,.,46%,2%,-17,.,-11%
Cc1nc2ccn(Cc3cccs3)c(=O)c2cc1C(=O)NCc1ccc(Br)cc1,-24%,3%,-33%[46.1 µM],-63*,-20%,.
C=CCn1c(SCC(=O)NCC)nnc1-c1cc2c(s1)CCC(CC)C2 (configuration not stated),-29%,-3%,0%,-68*,-24%,0%
Cc1nc(OCc2ccccc2)c2ccccc2n1,.,?,?,-20,-16%,?
O=C1NC(=O)N(c2ccc3c(c2)OCO3)C(=O)/C1=C\c1ccc(N2CCCCC2)o1,-6%,-14%,-10%,-66*,0%,-14%
COc1ccc(Cl)cc1NC(=S)N(CCCN1CCOCC1)Cc1cn(C)c2ccccc12,?,-8%,-14%,-71*,?,?
Cc1ccc2c(c1)N(C(=O)CCC(=O)NCc1cccs1)CCO2,-3%,-3%,-5%[46.1 µM],2,-9%,-5%[46.1 µM]
CCn1c(-c2nonc2N)nc2c(C#CC(C)(C)O)nc(OC(CN)c3ccccc3)cc21 (configuration not stated),.,.,8.9µM*,.,.,.
Cc1cc2oc(=O)c(CC(=O)O)c(C)c2c2occ(-c3ccc(F)cc3)c12,-14%,20%,20%[46.1 µM],28,-5%,?
COCCn1c(SCC(=O)Nc2cccnc2Cl)nc2ccccc21,.,-22%,.,?,.,.
Cc1nn(S(=O)(=O)c2ccc([N+](=O)[O-])cc2)c(C)c1Sc1ccccc1,-1%,-26%,25%[14.3 µM],-13,-14%,1%
Cc1cc(NC(=O)c2ccc3c(c2)OCO3)ccc1NC(=O)c1ccccc1,-28%,7.9e-05µM*,8%[46.1 µM],20,-18%,?
O=C(Nc1ccccc1Br)c1cc(S(=O)(=O)NC2CCCCC2)ccc1F,-13%,8%,11%[46.1 µM],17,-6%,.
O=C(CSc1nnc(-c2cccnc2)s1)Nc1ccnc2ccccc12,?,?,?,-92*,-30%,?
Cc1oc(-c2ccc(Cl)cc2)nc1CS(=O)CC(=O)N1CCN(c2cccc(C(F)(F)F)c2)CC1 (configuration not stated),?,32µM*,0%[46.1 µM],?,-26%,.
SMILES,VACV mCherry inh,FMDV antiviral,LASV entry inh,HCMV antiviral,Vaccinia Venus,Marburg entry inh
Nc1nonc1C(=O)NCCNCc1cc(Br)ccc1OCc1ccccc1F,.,?,-19%,-62*,.,?
Cn1c(=O)n(CCc2ccccc2)c(=O)c2c1nc1n2CCN1c1ccc(Cl)cc1,-7%,-10%,8%[46.1 µM],-38,1%,.
COc1cc2cc(c1Cl)N(C)C(=O)CC(OC(=O)C(C)N(C)C(C)=O)C1(C)OC1C(C)C1CC(O)(NC(=O)O1)C(OC)C=CC=C(C)C2 (configuration not stated),?,-10%,?,-80*,-34%,-10%
CCOC(=O)C1(Cc2ccccc2C)CCCN(S(=O)(=O)c2cccnc2)C1 (configuration not stated),-10%,-23%,-16%,-93*,-9%,?
O=C(NCCCN1CCCCC1)c1cc(Sc2ccc(Cl)cc2)nc2ccccc12,-28%,-17%,19%[46.1 µM],-71*,-22%,.
CCn1c(NC(=O)c2cccc(Cn3cc(Cl)cn3)c2)nc2ccccc21,?,?,.,-68*,-28%,.
CCOC(=O)c1sc(NC(=O)CSc2n[nH]c(C)n2)nc1C,-21%,2%,?,?,-11%,?
Cc1ccccc1-n1nc(CSc2nc3ccccc3[nH]2)c(-c2ccccc2)c1N,-11%,?,?,-87*,-17%,?
CC(C)(C)c1ccc(-n2ncc3c2CCCC3NC(=O)CCN2CCCCC2=O)cc1 (configuration not stated),-28%,?,-49%,-64*,-25%,-19%
COc1cc(Nc2ncc3c(C)nc(-c4cccc(C(F)(F)F)c4)n3n2)cc(OC)c1OC,.,.,10µM*,.,.,.
NS(=O)(=O)c1ccc(N/N=C/c2cn(-c3ccccc3)nc2-c2cccs2)c([N+](=O)[O-])c1,-13%,?,?,-113*,-18%,10µM*
CCCNC(=O)N1CCC(c2nc3ccccc3s2)CC1,.,-7%,.,-75*,.,.
CCOC(=O)C(C)Sc1nnc2ccc3ccccc3n12 (configuration not stated),-4%,37%,1%[46.1 µM],-86*,-2%,8%[46.1 µM]
COc1ccc(-n2c(SCC(=O)NC3CCCCC3)nc3c([nH]c4ccccc43)c2=O)cc1,-2%,-25%,12%[46.1 µM],8,-2%,.
Cc1ccn2c(=S)[nH]nc2c1,i,-11%,.,-67*,0%,.
CCCC1=Nc2cc(C(=O)NCCCOC(C)C)ccc2Sc2ccccc21,.,-16%,6.5µM*,?,.,?
COc1ccc(/C=C/C(=O)c2ccc(OC)cc2OC)cc1,?,52%,.,-30,-10%,.
Cc1oc2c(Cl)c(Cl)c(O)c(CN(C)C)c2c1C(=O)c1ccc(Cl)cc1,.,?,.,-69*,.,.
COc1ccc(N2CCN(C(=O)CCNS(=O)(=O)c3cccs3)CC2)cc1,?,.,-2%,-34,13µM*,9%
COc1ccc(C#Cc2c(-c3ccccc3OC)oc3ccccc23)cc1,.,.,.,-10,.,.
COc1cccc(C(Nc2ccccc2)c2ccc3ccc(C)nc3c2O)c1 (configuration not stated),7.1µM*,-8%,.,-36,?,.
O=C(N/N=C/c1cn(Cc2ccccc2)c2ccccc12)c1cccnc1,-18%,-23%,?,-27,-23%,4.5µM*
